Measurements published in PubChem BioAssay AID602244 (Sanford-Burnham Center for Chemical Genomics, 2012).
In all, about 360,000 compounds went through this assay and about 1,300 (0.36%) were called active. For the sample, actives were picked, then their nearest neighbours and some compounds at random. Unmarked numbers belong to inactive results. No stated cut-off is given here; in the data, active means inhibition above about 34% (passing the limit was not always enough); inactive means the rest.

The compounds below were run against C-X-C chemokine receptor type 6 (Homo sapiens) (UniProt O00574) (assay: CXCR6 receptor inhibitors, primary screen, cell-based, beta-arrestin, luminescence, CHO-K1 PathHunter, 1536-well (AID 602244;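 further: antagonist mode with CXCL16 agonist at 10 nM final; 0% = 10 nM CXCL16 with DMSO and 100% = unstimulated wells without agonist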)). Details: at 20 µM, active compounds read high.
C-X-C chemokine receptor type 6 (Homo sapiens), sequence (O00574 whole entry, looked up): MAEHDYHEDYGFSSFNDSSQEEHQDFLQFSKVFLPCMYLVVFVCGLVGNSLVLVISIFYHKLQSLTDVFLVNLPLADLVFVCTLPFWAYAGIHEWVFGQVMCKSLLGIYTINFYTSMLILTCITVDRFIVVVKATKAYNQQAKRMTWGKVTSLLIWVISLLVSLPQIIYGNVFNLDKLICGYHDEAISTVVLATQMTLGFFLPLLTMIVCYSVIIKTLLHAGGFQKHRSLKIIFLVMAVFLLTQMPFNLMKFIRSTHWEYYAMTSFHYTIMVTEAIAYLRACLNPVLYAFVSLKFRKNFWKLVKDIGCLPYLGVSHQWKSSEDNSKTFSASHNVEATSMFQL

SMILES	inhibition
CC(=O)OC1C2(CC3N4C(=O)C5(CO)SSC4(CC31O)C(=O)N5C)OC(C)C(C)(C)C2=O (stereo not given)	99.4% (active)
CCCCC(=O)N/N=C/c1c(O)n(CC)c(=S)n(CC)c1=O	58.7% (active)
CNC(=O)O/N=C(\N)Cc1csc2ccc(Cl)cc12	0%
CCOC(=O)C1=C(C)OC(N)=C(C(=O)OC)C12C(=O)Nc1ccc(Br)cc12 (stereo not given)	9.8%
Cc1cccc(N2C(=O)NC(=O)/C(=C\c3cnn(-c4ccccc4)c3)C2=O)c1	51.1% (active)
C/C=C/CC1(CC)C(=O)NC(=S)NC1=O	-5.1%
O=C(N/N=C/c1c(O)n(Cc2ccccc2)c(=O)[nH]c1=O)c1ccccc1	7.9%
Oc1cc2c(cc1CN1CCN(c3ccccc3)CC1)OCO2	5.6%
CCCC[N+]1(C)C2CC(OC(=O)C(CO)c3ccccc3)CC1C1OC12 (stereo not given)	0.8%
Cc1ccc(-c2nn(CCC#N)cc2C(=O)O)cc1C	9.5%
Cc1cc(C)cc(NC(=S)NC2CC3CCCC(C2)N3Cc2cccs2)c1 (stereo not given)	3.2%
Cn1c(O)c(C=NCCCC(=O)O)c(=O)n(C)c1=O	-3.2%
O=C1NC(=O)C(CCOc2ccccc2)(CCc2ccccc2)C(=O)N1	-10%
C=CCN1C(=O)C2(C(C(=O)OCC)=C(N)Oc3c2c(=O)oc2ccccc32)c2ccccc21 (stereo not given)	-2.4%
COc1ccc(S(=O)(=O)NCc2ccc(C(=O)N3CCC4(CC3)OCCO4)cc2)cc1	3.3%
